Results: PubChem BioAssay
A number with no mark means an inactive call. No rule for the calls is given here.

Biological target: Pantothenate synthetase (Mycobacterium tuberculosis (strain ATCC 25618 / H37Rv)) (UniProt P9WIL5)
Experiment: Coupled enzyme confirmation of inhibitors against recombinant Mtb PanC (AID 375);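 also: 0% = full reaction with vehicle and 100% = no enzyme background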
Conditions: coupled enzyme assay; at 10 µM, active compounds read high

Pantothenate synthetase (Mycobacterium tuberculosis (strain ATCC 25618 / H37Rv)), sequence (P9WIL5 whole entry, looked up): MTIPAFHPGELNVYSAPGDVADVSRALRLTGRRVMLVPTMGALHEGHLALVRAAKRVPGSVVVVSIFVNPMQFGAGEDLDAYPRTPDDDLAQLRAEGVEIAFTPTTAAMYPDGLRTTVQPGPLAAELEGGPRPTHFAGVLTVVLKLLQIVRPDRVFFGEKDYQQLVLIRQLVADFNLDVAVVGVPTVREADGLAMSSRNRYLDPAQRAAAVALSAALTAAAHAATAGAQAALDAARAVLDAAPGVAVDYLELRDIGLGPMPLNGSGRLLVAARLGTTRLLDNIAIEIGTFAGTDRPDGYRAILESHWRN

SMILES	inhibition [%]
CC(=N\O)/C(CN(C)C)=N/O	0
c1ccc(-c2oc3ncnc(NCCN4CCOCC4)c3c2-c2ccccc2)cc1	4
COCCNC(=O)CN1CCN(Cc2cccc(Cl)c2)C1=O	0
Cc1ccc(CN2C(=O)CCC2C(=O)NCC2CCCO2)cc1 (centres undefined)	3
C=CCn1c(SCC(=O)NC23CC4CC(CC(C4)C2)C3)nc(O)cc1=O	0
Cc1nc2ccccc2c(=O)n1NC(=O)Nc1ccccc1	0
COC(=O)c1ccc(CSc2nc3c(cnn3-c3ccc(C)c(C)c3)c(=O)[nH]2)o1	3
COc1ccc(CCn2c(-c3ccco3)nc3ccccc3c2=O)cc1OC	0
CCN(CC)S(=O)(=O)c1ccc2oc(C(=O)N3CCOCC3)c(C)c2c1	0
Cn1c(=O)c(C(=S)NC(=O)C2CC2)c(N)n(Cc2ccccc2)c1=O	3
FC(F)(F)COc1nc(N2CCCCC2)nc(N2CCNCC2)n1	4
O=C(NCCCCNC(=O)c1cccnc1)c1cccnc1	0
O=S(=O)(Nc1ccn(-c2ccccc2)n1)c1ccc(Br)cc1	0
CC1CCN(S(=O)(=O)c2ccc3[nH]cc(C(=O)NCCN4CCOCC4)c(=O)c3c2)CC1	0
COc1ccc2c(c1)OC(O)(C(F)F)CC2=O (centres undefined)	0
CC1CCCC(C)N1CCNC(=O)C1CCN(S(=O)(=O)N2CCCCC2)CC1 (centres undefined)	3
O=C(C1CCN(S(=O)(=O)c2ccc(-n3cnnn3)cc2)CC1)N1CCN(c2ccccc2)CC1	11
O=C(NCc1ccco1)c1cccc(S(=O)(=O)N2CCCCC2)c1	0
CCCCc1oc2ccccc2c1C(=O)c1cc(I)c(OCCN(CC)CC)c(I)c1	8
O=c1c2ccccc2nnn1CSc1nnc2sc3ccccc3n12	0
CCC(=O)/C=C1\Sc2ccc(OC)cc2N1CCO	3
COc1ccccc1N1CCN(C(=O)CSc2nc3ncnc(N)c3[nH]2)CC1	8
COc1cccc(Nc2cc(C)nc3ccccc23)c1	1
O=C(CSc1oc(-c2ccco2)nc1S(=O)(=O)c1ccccc1)NCC1CCCO1 (centres undefined)	0
